Results from PubChem BioAssay (EPA / NIEHS).
Inconclusive results are not listed. Activity calls are given as the source filed them. Rule for the calls: active = hit-call score of the fitted dose curve at least 0.9, where 1 is the maximum; inconclusive = response in the unintended direction; inactive = score below 0.9.

What follows are compounds tested against Oxysterols receptor LXR-alpha (Homo sapiens) (UniProt Q13133) (assay: ATG_LXRa_TRANS: Attagene TRANS-FACTORIAL HepG2 Assay for human Liver X Receptor alpha (LXRa) (AID 2282980)). Settings: HepG2 Attagene TRANS reporter, LXRa transactivation.
Procedure: ATG_TRANS is a cell-based, multiplexed-readout assay that uses HepG2, a human liver cell line, with measurements taken at 24 hours after chemical dosing in a 24-well plate.ATG_LXRa_TRANS is one of 30 assay component(s) measured or calculated from the ATG_TRANS assay. It is designed to make measurements of mRNA induction, a form of inducible reporter, as detected with fluorescence intensity signals by Reverse transcription polymerase chain reaction (RT-PCR) and Capillary electrophoresis technology.Data from the assay component ATG_LXRa_TRANS was analyzed into 1 assay endpoint. This assay endpoint, ATG_LXRa_TRANS, was analyzed in the positive analysis fitting direction relative to DMSO as the negative control and baseline of activity. Using a type of inducible reporter, measures of mRNA for gain-of-signal activity can be used to understand the reporter gene at the transcription factor-level as they relate to the gene NR1H3. Furthermore, this assay endpoint can be referred to as a primary readout, because this assay has produced multiple assay endpoints where this one serves a reporter gene function. To generalize the intended target to other relatable targets, this assay endpoint is annotated to the nuclear receptor intended target family, where the subfamily is non-steroidal.
Human liver HepG2 cells are transiently transfected with multiple reporter transcription units (MRTUs) in 6-well plates using FuGene 6 reagent (Roche; 3 ml FuGene/1 mg DNA). The MRTU constructs are regulated by a cis-regulating element (promoter). […] A major difference between the CIS and TRANS system is that in CIS activities of endogenous TFs are measured, whereas the TRANS assay evaluates changes in activities of exogenous, chimeric NR-Gal4 proteins. […] At the end of 24 hour incubation, total RNA was isolated using TriZol reagent (Invitrogen). The isolated RNA is then reverse-transcribed using oligo(dT) primer and Mo-MLV reverse transcriptase (Invitrogen) with DNAse I (Ambion) treatment for 30 min. The one-tenth of the produced cDNA was amplified by PCR using Taq DNA polymerase (Invitrogen) and two reporter sequence-specific primers. The PCR products were fluorescently labeled by primer extension with 6-arboxyfluorescein (6-FAM) 5'-labeled reporter sequence-specific primer (2 min at 95 C, 20 s at 68 C and 10 min at 72 C) and these products were digested with 5U of HpaI (New England Biolabs) for 2h at 37 C. The fragments were purified using Qiaquick PCR columns (Qiagen), analyzed on an ABI 3130xL genetic analyzer (Applied Biosystems) with peak positions identified by using a set of X-rhodamine (ROX)-labeled MapMarker1000 molecular weight standards (BioVentures). The raw capillary electrophoresis data was processed using Attagraph software (Attagene).

Sequence of Oxysterols receptor LXR-alpha (Homo sapiens) (Q13133 whole entry, looked up): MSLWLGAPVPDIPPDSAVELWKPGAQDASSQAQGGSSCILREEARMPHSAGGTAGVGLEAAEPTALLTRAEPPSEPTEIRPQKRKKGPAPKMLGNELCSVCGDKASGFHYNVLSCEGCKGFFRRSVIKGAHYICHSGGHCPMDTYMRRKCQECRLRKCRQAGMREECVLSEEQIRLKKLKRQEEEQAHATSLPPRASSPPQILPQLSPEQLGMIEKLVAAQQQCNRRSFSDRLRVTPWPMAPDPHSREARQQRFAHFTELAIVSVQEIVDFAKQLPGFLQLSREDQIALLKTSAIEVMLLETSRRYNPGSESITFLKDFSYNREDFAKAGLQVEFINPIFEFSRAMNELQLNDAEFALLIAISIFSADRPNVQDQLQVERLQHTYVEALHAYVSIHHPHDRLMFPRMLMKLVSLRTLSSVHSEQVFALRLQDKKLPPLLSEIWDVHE

Row | SMILES | outcome | AC50
1 | CC(C)=CCC[C@](C)(O)[C@@H]1CC=C(C)CC1 | inactive | 
2 | CC(C)=CCCC(C)=CCCC(C)=CCO | inactive | 
3 | CC(CCO)CCc1ccccc1 (stereo not given) | inactive | 
4 | C=C[C@@H](C)CCC=C(C)C | inactive | 
5 | CCOC(=O)c1ccccc1OC | inactive | 
6 | CC(C)=CCCC(C)CC=O (stereo not given) | inactive | 
7 | CC(C)(C)NC(N)=O | inactive | 
8 | CC1CCC(C(C)(C)O)CC1 (stereo not given) | inactive | 
9 | CC(C)(CO)[N+](=O)[O-] | inactive | 
10 | O=C=NC1CCC(CC2CCC(N=C=O)CC2)CC1 (stereo not given) | inactive | 
11 | CC1COc2ccccc2N1C(=O)C(Cl)Cl (stereo not given) | inactive | 
12 | COc1ccc(O)cc1 | inactive | 
13 | CCC(=O)OCc1ccccc1 | inactive | 
14 | Cc1ccc(C(=O)O)o1 | inactive | 
15 | Clc1nc(C(Cl)(Cl)Cl)c(Cl)c(Cl)c1Cl | inactive | 
16 | c1ccc2c(c1)c1cccc3ccc4cccc2c4c31 | inactive | 
17 | O=C1c2ccccc2C(=O)N1SC1CCCCC1 | inactive | 
18 | CC(C)C1CCC(O)CC1 (stereo not given) | inactive | 
19 | O=C(O)CCCCCCCCCCC(=O)O | inactive | 
20 | CC(C)[C@H]1CC[C@@H](C)CC1=O | inactive | 

Row | SMILES | outcome | AC50
21 | COCCCOc1ccnc(CS(=O)c2nc3ccccc3[nH]2)c1C (stereo not given) |  | 23.2 µM (active)
22 | O=[N+]([O-])c1ccc(Nc2ccc(Nc3ccccc3)c(S(=O)(=O)O)c2)c([N+](=O)[O-])c1 | inactive | 
23 | CC(C)(C)c1cc(CCC(=O)NN)cc(C(C)(C)C)c1O | inactive | 
24 | CC(=O)OCc1ccc2c(c1)OCO2 | inactive | 
25 | CC(C#N)(CCC(=O)O)N=NC(C)(C#N)CCC(=O)O (stereo not given) | inactive | 
26 | c1ccc2[nH]ccc2c1 | inactive | 
27 | Cc1ccc(Nc2ccc(O)c3c2C(=O)c2ccccc2C3=O)cc1 | inactive | 
28 | CCC/C=C/C=O | inactive | 
29 | CCCCCCCCCCN | inactive | 
30 | CCCOCC(C)O (stereo not given) | inactive | 
31 | OCCOCCOCCOCCO | inactive | 
32 | OC1C(O)C(O)C(O)C(O)C1O (stereo not given) | inactive | 
33 | CC(C)(N)CO | inactive | 
34 | OC[C@H]1O[C@H](O[C@]2(CCl)O[C@H](CCl)[C@@H](O)[C@@H]2O)[C@H](O)[C@@H](O)[C@H]1Cl | inactive | 
35 | Nc1nc2ccc([N+](=O)[O-])cc2s1 | inactive | 
36 | COc1cc2ncnc(Nc3cccc(Cl)c3)c2cc1OC | inactive | 
37 | CC(C)=CCO | inactive | 
38 | CN(CCOc1ccc(CC2SC(=O)NC2=O)cc1)c1ccccn1 (stereo not given) | inactive | 
39 | CCCCCCCCCCCCOCCO | inactive | 
40 | Cc1ccc2ccccc2n1 | inactive | 
